Laboratory results from publication PMC11062922 (Nature Chemical Biology, 2023).
Where two headings read alike, the source gives them in different places.

Columns and labels:
Set-up in all cases: species or system human, MV4-11 + K-562 + COLO205 + SK-N-BE2 + OVCAR-8
[1] = tested on: ADK; settings: read-out: apparent Kd, n = 1
[2] = tested on: ADRBK1; settings: read-out: apparent Kd, compound concentrations: 100 nM and 1000 nM (sheet 'Samples'), n = 1
[3] = tested on: CAMK2B; settings: read-out: apparent Kd; compound concentrations:100 nM and 1000 nM (sheet 'Samples'); n = 1
[4] = tested on: CAMK2D; settings: read-out: apparent Kd; compound concentrations:100 nM and 1000 nM (sheet 'Samples'); n = 1
[5] = tested on: CSNK1G1; settings: read-out: apparent Kd; compound concentrations:100 nM and 1000 nM (sheet 'Samples'); n = 1
[6] = tested on: EIF2AK1; settings: read-out: apparent Kd; compound concentrations:100 nM and 1000 nM (sheet 'Samples'); n = 1
[7] = tested on: ERN2; settings: read-out: apparent Kd; compound concentrations:100 nM and 1000 nM (sheet 'Samples'); n = 1
[8] = tested on: FN3KRP; settings: read-out: apparent Kd; compound concentrations:100 nM and 1000 nM (sheet 'Samples'); n = 1
[9] = tested on: FN3K; settings: read-out: apparent Kd; compound concentrations:100 nM and 1000 nM (sheet 'Samples'); n = 1
[10] = tested on: ICK; settings: read-out: apparent Kd; compound concentrations:100 nM and 1000 nM (sheet 'Samples'); n = 1
[11] = tested on: LATS1; settings: read-out: apparent Kd; compound concentrations:100 nM and 1000 nM (sheet 'Samples'); n = 1
[12] = tested on: MAP2K1; settings: read-out: apparent Kd, compound concentrations: 100 nM and 1000 nM (sheet 'Samples'), n = 1
[13] = tested on: MAP2K2; settings: read-out: apparent Kd, n = 1
[14] = tested on: MAPK3; settings: read-out: apparent Kd; compound concentrations:100 nM and 1000 nM (sheet 'Samples'); n = 1
[15] = tested on: NEK2; settings: read-out: apparent Kd; compound concentrations:100 nM and 1000 nM (sheet 'Samples'); n = 1
[16] = tested on: NQO2; settings: read-out: apparent Kd; compound concentrations:100 nM and 1000 nM (sheet 'Samples'); n = 1
[17] = tested on: NUAK1; settings: read-out: apparent Kd; compound concentrations:100 nM and 1000 nM (sheet 'Samples'); n = 1
[18] = tested on: PAK6; settings: read-out: apparent Kd; compound concentrations:100 nM and 1000 nM (sheet 'Samples'); n = 1
[19] = tested on: PBK; settings: read-out: apparent Kd; compound concentrations:100 nM and 1000 nM (sheet 'Samples'); n = 1
[20] = tested on: PDXK; settings: read-out: apparent Kd; compound concentrations:100 nM and 1000 nM (sheet 'Samples'); n = 1
[21] = tested on: PFKP; settings: read-out: apparent Kd; compound concentrations:100 nM and 1000 nM (sheet 'Samples'); n = 1
[22] = tested on: PRKX;PRKY; settings: read-out: apparent Kd; compound concentrations:100 nM and 1000 nM (sheet 'Samples'); n = 1
[23] = tested on: TESK1; settings: read-out: apparent Kd; compound concentrations:100 nM and 1000 nM (sheet 'Samples'); n = 1
[24] = tested on: TP53RK; settings: read-out: apparent Kd, n = 1
[25] = tested on: AKT1; settings: read-out: apparent Kd; compound concentrations: 100 nM and 1000 nM (sheet 'Samples'), CATDS: 4.3697981842120898E-2; n = 1
[26] = tested on: AKT2; settings: read-out: apparent Kd; compound concentrations: 100 nM and 1000 nM (sheet 'Samples'), CATDS: 4.5438239597783502E-2; n = 1
[27] = tested on: CAMK4; settings: read-out: apparent Kd; compound concentrations: 100 nM and 1000 nM (sheet 'Samples'), CATDS: 3.6966464107036197E-2; n = 1
[28] = tested on: CSNK1A1; settings: read-out: apparent Kd; compound concentrations: 100 nM and 1000 nM (sheet 'Samples'), CATDS: 3.77728763052241E-2; n = 1
[29] = tested on: EPHA7; settings: read-out: apparent Kd; compound concentrations: 100 nM and 1000 nM (sheet 'Samples'), CATDS: 3.8645316072732999E-2; n = 1
[30] = tested on: ILK; settings: read-out: apparent Kd; compound concentrations: 100 nM and 1000 nM (sheet 'Samples'), CATDS: 0.14244785973502599; n = 1
[31] = tested on: MAP2K4; settings: read-out: apparent Kd; compound concentrations: 100 nM and 1000 nM (sheet 'Samples'), CATDS: 0.186744219541462; n = 1
[32] = tested on: MCM5; settings: read-out: apparent Kd; compound concentrations: 100 nM and 1000 nM (sheet 'Samples'), CATDS: 3.88707631057994E-2; n = 1
[33] = tested on: MYLK3; settings: read-out: apparent Kd; compound concentrations: 100 nM and 1000 nM (sheet 'Samples'), CATDS: 3.9755051907905598E-2; n = 1
[34] = tested on: NNT; settings: read-out: apparent Kd; compound concentrations: 100 nM and 1000 nM (sheet 'Samples'), CATDS: 5.0059398656859502E-2; n = 1
[35] = tested on: NQO1; settings: read-out: apparent Kd; compound concentrations: 100 nM and 1000 nM (sheet 'Samples'), CATDS: 4.7880082762824801E-2; n = 1
[36] = tested on: PRKCI; settings: read-out: apparent Kd; compound concentrations: 100 nM and 1000 nM (sheet 'Samples'), CATDS: 3.7397105483333901E-2; n = 1
[37] = tested on: PYGL; settings: read-out: apparent Kd; compound concentrations: 100 nM and 1000 nM (sheet 'Samples'), CATDS: 3.7417156320033999E-2; n = 1
[38] = tested on: RIOK2; settings: read-out: apparent Kd; compound concentrations: 100 nM and 1000 nM (sheet 'Samples'), CATDS: 4.6117723123063198E-2; n = 1
[39] = tested on: STK11; settings: read-out: apparent Kd; compound concentrations: 100 nM and 1000 nM (sheet 'Samples'), CATDS: 4.1841672980442002E-2; n = 1
[40] = tested on: STK26; settings: read-out: apparent Kd; compound concentrations: 100 nM and 1000 nM (sheet 'Samples'), CATDS: 3.6848584126752397E-2; n = 1
[41] = tested on: VDAC3; settings: read-out: apparent Kd; compound concentrations: 100 nM and 1000 nM (sheet 'Samples'), CATDS: 3.7908226064931903E-2; n = 1
[42] = compound concentrations:100 nM and 1000 nM (sheet 'Samples')

With `O=C(Nc1n[nH]c2nc(-c3ccco3)c(Br)cc12)C1CC1` [SB-739452] the potency estimated from few doses ([1]; compound concentrations: 100 nM and 1000 nM (sheet 'Samples'), CATDS: 1) was 1.72 µM.
In the case of `Nc1cccc(-c2ccc3c(N)n[nH]c3c2)n1` [GSK2192730A], the potency estimated from few doses ([2]; CATDS: 1) is reported as 1.75 µM.
`C[C@@H](c1ccccc1)[C@@H](C(=O)Nc1ccc(I)cc1F)N1C(=O)N[C@H](c2ccc(OC[C@H](O)CO)cc2)C1=O` [RO5068760-000] gave a potency estimated from few doses [1, 42] of 1 µM, a potency estimated from few doses [3] of 0.544 µM and a potency estimated from few doses [4] of 0.45 µM. It also gave a potency estimated from few doses [5] of 2.04 µM, a potency estimated from few doses [6] of 1.39 µM and a potency estimated from few doses [7] of 1.17 µM. It also gave a potency estimated from few doses [8] of 0.959 µM, a potency estimated from few doses [9] of 1.2 µM and a potency estimated from few doses [10] of 1.31 µM. The potency estimated from few doses [11] was 1.76 µM, the potency estimated from few doses ([12]; CATDS: 0.123510753631687) was 0.183 µM and the potency estimated from few doses [13, 42] was 0.165 µM. It also gave a potency estimated from few doses [14] of 1.33 µM, a potency estimated from few doses [15] of 1.57 µM and a potency estimated from few doses [16] of 0.787 µM. The potency estimated from few doses [17] was 1.92 µM, the potency estimated from few doses [18] was 1.73 µM and the potency estimated from few doses [19] was 2.03 µM. The potency estimated from few doses [20] was 0.612 µM, the potency estimated from few doses [21] was 2.22 µM and the potency estimated from few doses [22] was 1.13 µM. The potency estimated from few doses [23] was 0.543 µM and the potency estimated from few doses [24, 42] was 1.62 µM.
Molecule `COc1cc2ncn(-c3cc(OCc4ccccc4C(F)(F)F)c(C(C)=O)s3)c2cc1OC` [GSK1030059A] has a potency estimated from few doses ([2]; CATDS: 0.14381840818805) of 0.132 µM, a potency estimated from few doses [25] of 1.3 µM and a potency estimated from few doses [26] of 1.18 µM. It also gave a potency estimated from few doses [27] of 2.08 µM, a potency estimated from few doses [28] of 1.95 µM and a potency estimated from few doses [29] of 1.82 µM. The potency estimated from few doses [30] was 0.134 µM, the potency estimated from few doses ([12]; CATDS: 0.14670729977766001) was 0.128 µM and the potency estimated from few doses ([13]; compound concentrations: 100 nM and 1000 nM (sheet 'Samples'), CATDS: 4.5160118472274198E-2) was 1.19 µM. For the same molecule, the potency estimated from few doses [31] was 0.0895 µM, the potency estimated from few doses [32] was 1.79 µM and the potency estimated from few doses [33] was 1.67 µM. For the same molecule, the potency estimated from few doses [34] was 0.933 µM, the potency estimated from few doses [35] was 1.04 µM and the potency estimated from few doses [36] was 2.01 µM. For the same molecule, the potency estimated from few doses [37] was 2 µM, the potency estimated from few doses [38] was 1.13 µM and the potency estimated from few doses [39] was 1.45 µM. The potency estimated from few doses [40] was 2.1 µM, the potency estimated from few doses ([24]; compound concentrations: 100 nM and 1000 nM (sheet 'Samples'), CATDS: 4.1477973818590801E-2) was 1.49 µM and the potency estimated from few doses [41] was 1.93 µM.
